Jurkat NFkB inh: lowers PMA/ionomycin-induced NF-kB signal in Jurkat cells; PMA/ionomycin-induced NF-kB luciferase reporter, luminescence; inhibition, % at 4 µM; 0.53% of 330,000 active; in the data active = inhibition above about 50%
COUP-TFII inh: blocks human COUP-TFII nuclear receptor; HEK293T NGFI-A luciferase reporter, luminescence; inhibition, % at 8.6 µM; 0.7% of 370,000 active; AID 686940;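 active = inhibition above a per-plate cutoff, mean inhibition of test wells between control levels plus 3 SD, cut at about 38% in these data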;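 also: cells cotransfected with COUP-TFII expression vector driving the NGFI-A reporter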
Target sequence (P24468 whole entry, looked up): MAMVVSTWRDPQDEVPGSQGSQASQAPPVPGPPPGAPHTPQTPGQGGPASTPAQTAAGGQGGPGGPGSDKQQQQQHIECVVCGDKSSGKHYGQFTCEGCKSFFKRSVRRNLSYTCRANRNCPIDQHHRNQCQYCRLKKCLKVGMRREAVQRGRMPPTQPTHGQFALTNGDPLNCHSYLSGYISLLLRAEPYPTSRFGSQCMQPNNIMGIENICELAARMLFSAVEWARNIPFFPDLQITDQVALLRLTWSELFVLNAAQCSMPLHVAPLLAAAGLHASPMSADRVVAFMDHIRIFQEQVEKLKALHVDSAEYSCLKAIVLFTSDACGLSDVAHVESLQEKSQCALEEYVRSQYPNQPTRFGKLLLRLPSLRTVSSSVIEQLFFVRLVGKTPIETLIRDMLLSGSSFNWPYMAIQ
H9c2 protect: protects H9c2 cardiomyocytes from peroxide injury. H2O2 injury protection, ATPLite, 2 h. protection from H2O2 cell death, % at 20 µM. 0.63% of 360,000 active;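 active = compounds giving at least 50% protection of heart cells from peroxide-induced death in the single-dose screen, raw or plate-pattern-corrected value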
697 NFkB inh: lowers PMA/ionomycin-induced NF-kB signal in 697 B cells. 697 B-cell NF-kB luciferase reporter, 16 h. inhibition, % at 4 µM. AID 435022. 0.33% of 330,000 active; in the data active = inhibition above about 35%
H9c2 TAG inh: inhibitors of triacylglycerol accumulation; H9c2 cells, Nile Red lipid (TAG) fluorescence; cells loaded with 200 µM oleic acid; inhibition, % at 12.5 µM; 0.66% of 230,000 active;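 active = pattern-corrected inhibition of lipid staining of at least 50% with the nuclear-stain viability signal not falling by more than 50%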
Gli-Sufu block: blocks Gli-Sufu signaling in a luciferase reporter | Sufu-KO-LIGHT fibroblasts, Gli luciferase reporter luminescence | inhibition, % at 5 µM | 0.74% of 340,000 active | AID 588413;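 active = inhibition above about 55%, limit read from the data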
Gli-Sufu confirm: confirmation of Gli-SUFU pathway antagonists | inhibition, % at 5 µM | 40% of 2,500 active | shares compounds with Gli-Sufu block | Sufu-KO-LIGHT cells, Gli luciferase reporter, luminescence;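 active = mean inhibition at 5 µM reaching about 45%, limit read from the data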
SufuKO cytotox: counter-screen for Gli-SUFU antagonists: cytotoxicity; shares compounds with Gli-Sufu block; Sufu-KO-LIGHT cells cytotoxicity, ATP luminescence; cytotoxicity, % at 5 µM; 32% of 2,500 active;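 active = mean cytotoxicity at 5 µM above about 25%, limit read from the data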;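 also: cells exposed to compound overnight for roughly 16 to 18 hours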
Wnt3a counter: counter-screen for Gli-SUFU antagonists: Wnt3a reporter inhibition. shares compounds with Gli-Sufu block. Wnt-LIGHT cells, Wnt3a-driven luciferase reporter, luminescence. inhibition, % at 6.25 µM. 20% of 2,500 active;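 active = mean inhibition above about 25%, limit read from the data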
Hits are given with their value; . = inactive; / = no result shown. Sampled rows, rich in hits. Any-hit rate of the full collection: about 2.6%.

SMILES | Jurkat NFkB inh | COUP-TFII inh | H9c2 protect | 697 NFkB inh | H9c2 TAG inh | Gli-Sufu block | Gli-Sufu confirm | SufuKO cytotox | Wnt3a counter
O=C(Nc1ccc(Oc2cccnc2)cc1)C1CCN(Cc2ccccc2)CC1 | . | . | . | . | . | . | / | / | /
COc1ccc(C(=O)N/N=C(\c2ccccc2)c2ccccn2)cc1 | / | . | 60 | / | . | 74 | 51 | . | 38
COC(=O)[C@]12C[C@H](CC(=O)NCCc3ccccc3OC)C(=O)N(Cc3ccc(Cl)cc3Cl)C1=C[C@H](C(C)C)O[C@@H]2C1CC1 | / | . | / | / | / | / | / | / | /
O=C(O)Cc1coc2cc3c(cc12)CCC3 | . | . | . | . | . | . | / | / | /
CC(C)(C)c1ccc2c(c1)OC(C(=O)N/N=C\c1ccc[nH]1)CO2 (stereo not drawn) | . | . | . | . | / | 89.6 | 91.5 | . | .
CCCc1c(CC)c(=N)c2ccccc2n1C | . | / | . | . | / | . | 59 | . | .
O=C(NCC(c1ccco1)N1CCCC1)c1sc2ccccc2c1Cl (stereo not drawn) | . | . | . | . | / | . | . | . | .
CCCC1=Nc2cc(C(=O)N3CCCC3)ccc2Sc2ccc(C)cc21 | . | . | . | . | / | . | . | . | .
N#Cc1ccc(OCC(=O)OCC(=O)Nc2sccc2C(N)=O)cc1 | . | . | . | . | . | . | . | 30 | .
CCCNC(=O)c1cn(CC)c2cc(N3CCN(C(=O)c4ccco4)CC3)c(F)cc2c1=O | . | . | . | . | / | . | / | / | /
NS(=O)(=O)c1ccc(CCNCc2ccccc2OCc2ccc(Cl)cc2)cc1 | . | . | . | . | / | . | . | . | .
Cc1[nH]c2ccccc2c1CC(=O)Nc1ccc(Nc2cccnc2)c(-c2ccc(Oc3ccccc3)cc2)c1 | / | . | / | / | / | / | / | / | /
CCc1nc2ccc(C(=O)NCCCN3CCN(c4ccccc4F)CC3)cc2nc1CC | . | . | . | . | / | . | . | 27 | .
O=S1(=O)c2ccc(Br)cc2OC[C@@H](Cc2ccccc2)N1Cc1cn(Cc2ccc(Cl)cc2)nn1 | / | . | / | / | / | / | / | / | /
O=C1N(c2ccccc2)CC2C(c3ccccc3)C(c3ccccc3)N3CCCC123 (stereo not drawn) | / | . | / | / | / | / | / | / | /
CCOc1c(CNCCN2CCOCC2)cccc1OC | . | . | . | . | / | . | . | . | .
Cc1c[nH]c2cccc(-c3cc4ccccc4o3)c12 | / | . | / | / | / | / | / | / | /
C/C(CC(=O)Nc1ccccc1C(F)(F)F)=N\NC(=O)c1cnccn1 | . | . | . | . | / | . | / | / | /
Cc1csc(NC(=O)CSc2nnc(-c3ccco3)n2C)n1 | . | . | . | . | . | . | / | / | /
CC(C)(C)OC(=O)NCc1cc2c(cc1/C=C/S(=O)(=O)NC1CCCC1)OCO2 | / | . | / | / | / | / | / | / | /
COc1ccc(N/C=C(\C#N)S(=O)(=O)c2ccc(Cl)cc2)c(OC)c1 | . | . | . | . | / | 65.0 | . | . | .
CCCC(=O)NC(c1cccc([N+](=O)[O-])c1)c1ccc2cccnc2c1O (stereo not drawn) | / | . | . | / | . | / | / | / | /
COC(=O)c1cc(Cl)c(NC(=O)C(C)C)cc1OC | . | . | . | . | . | . | / | / | /
Cc1ccccc1C(=O)NC1CCCCN(Cc2cccc(F)c2)C1=O (stereo not drawn) | / | . | / | / | / | / | / | / | /
O=C(Nc1ccc(Cl)c(Cl)c1)C1CCCN1S(=O)(=O)c1cccc2cccnc12 (stereo not drawn) | / | . | / | / | / | / | / | / | /
Cc1cc2nc(-c3cccnc3SCC(=O)NCc3ccco3)[nH]c2cc1C | . | . | . | . | / | . | / | / | /
O=C(NCCCN1CCOCC1)NC1CCCCC1 | . | . | . | . | . | . | / | / | /
C[C@@H]1CN([C@@H](C)CN(C)C)C(=O)c2cc(NC(=O)Nc3ccccc3)ccc2O[C@@H](C)CCCCO[C@H]1CN(C)S(=O)(=O)c1ccc(F)cc1 | / | . | / | / | / | / | / | / | /
COc1cc(C(=O)N2CC(=O)Nc3ccccc32)cc(OC)c1OC | / | . | . | / | . | / | / | / | /
